Laboratory results published in the supplement of paper PMC11001985.

compound: C#CCNC(=O)CCSSCCC(=O)NCCc1ccc(C=O)c(C=O)c1; test: lysine labeling ratio R10:1 (500 µM / 50 µM probe), SILAC-ABPP in living cells; higher = lower intrinsic lysine reactivity toward the probe, active = 2 or less; settings: HeLa; probe concentrations 500 vs 50 µM
Summary of the method: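 R, given per lysine, is the filtered median high-probe/low-probe MS1 peptide ratio, with the median then taken across forward and reverse replicates. Cells were living SILAC light and heavy HeLa cells in PBS at room temperature, labelled with 50 µM or 500 µM of an alkyne-tagged, disulfide-linked lysine probe. The ceiling applied is 20.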

UniProt Q15149, sequence (Q15149 whole entry): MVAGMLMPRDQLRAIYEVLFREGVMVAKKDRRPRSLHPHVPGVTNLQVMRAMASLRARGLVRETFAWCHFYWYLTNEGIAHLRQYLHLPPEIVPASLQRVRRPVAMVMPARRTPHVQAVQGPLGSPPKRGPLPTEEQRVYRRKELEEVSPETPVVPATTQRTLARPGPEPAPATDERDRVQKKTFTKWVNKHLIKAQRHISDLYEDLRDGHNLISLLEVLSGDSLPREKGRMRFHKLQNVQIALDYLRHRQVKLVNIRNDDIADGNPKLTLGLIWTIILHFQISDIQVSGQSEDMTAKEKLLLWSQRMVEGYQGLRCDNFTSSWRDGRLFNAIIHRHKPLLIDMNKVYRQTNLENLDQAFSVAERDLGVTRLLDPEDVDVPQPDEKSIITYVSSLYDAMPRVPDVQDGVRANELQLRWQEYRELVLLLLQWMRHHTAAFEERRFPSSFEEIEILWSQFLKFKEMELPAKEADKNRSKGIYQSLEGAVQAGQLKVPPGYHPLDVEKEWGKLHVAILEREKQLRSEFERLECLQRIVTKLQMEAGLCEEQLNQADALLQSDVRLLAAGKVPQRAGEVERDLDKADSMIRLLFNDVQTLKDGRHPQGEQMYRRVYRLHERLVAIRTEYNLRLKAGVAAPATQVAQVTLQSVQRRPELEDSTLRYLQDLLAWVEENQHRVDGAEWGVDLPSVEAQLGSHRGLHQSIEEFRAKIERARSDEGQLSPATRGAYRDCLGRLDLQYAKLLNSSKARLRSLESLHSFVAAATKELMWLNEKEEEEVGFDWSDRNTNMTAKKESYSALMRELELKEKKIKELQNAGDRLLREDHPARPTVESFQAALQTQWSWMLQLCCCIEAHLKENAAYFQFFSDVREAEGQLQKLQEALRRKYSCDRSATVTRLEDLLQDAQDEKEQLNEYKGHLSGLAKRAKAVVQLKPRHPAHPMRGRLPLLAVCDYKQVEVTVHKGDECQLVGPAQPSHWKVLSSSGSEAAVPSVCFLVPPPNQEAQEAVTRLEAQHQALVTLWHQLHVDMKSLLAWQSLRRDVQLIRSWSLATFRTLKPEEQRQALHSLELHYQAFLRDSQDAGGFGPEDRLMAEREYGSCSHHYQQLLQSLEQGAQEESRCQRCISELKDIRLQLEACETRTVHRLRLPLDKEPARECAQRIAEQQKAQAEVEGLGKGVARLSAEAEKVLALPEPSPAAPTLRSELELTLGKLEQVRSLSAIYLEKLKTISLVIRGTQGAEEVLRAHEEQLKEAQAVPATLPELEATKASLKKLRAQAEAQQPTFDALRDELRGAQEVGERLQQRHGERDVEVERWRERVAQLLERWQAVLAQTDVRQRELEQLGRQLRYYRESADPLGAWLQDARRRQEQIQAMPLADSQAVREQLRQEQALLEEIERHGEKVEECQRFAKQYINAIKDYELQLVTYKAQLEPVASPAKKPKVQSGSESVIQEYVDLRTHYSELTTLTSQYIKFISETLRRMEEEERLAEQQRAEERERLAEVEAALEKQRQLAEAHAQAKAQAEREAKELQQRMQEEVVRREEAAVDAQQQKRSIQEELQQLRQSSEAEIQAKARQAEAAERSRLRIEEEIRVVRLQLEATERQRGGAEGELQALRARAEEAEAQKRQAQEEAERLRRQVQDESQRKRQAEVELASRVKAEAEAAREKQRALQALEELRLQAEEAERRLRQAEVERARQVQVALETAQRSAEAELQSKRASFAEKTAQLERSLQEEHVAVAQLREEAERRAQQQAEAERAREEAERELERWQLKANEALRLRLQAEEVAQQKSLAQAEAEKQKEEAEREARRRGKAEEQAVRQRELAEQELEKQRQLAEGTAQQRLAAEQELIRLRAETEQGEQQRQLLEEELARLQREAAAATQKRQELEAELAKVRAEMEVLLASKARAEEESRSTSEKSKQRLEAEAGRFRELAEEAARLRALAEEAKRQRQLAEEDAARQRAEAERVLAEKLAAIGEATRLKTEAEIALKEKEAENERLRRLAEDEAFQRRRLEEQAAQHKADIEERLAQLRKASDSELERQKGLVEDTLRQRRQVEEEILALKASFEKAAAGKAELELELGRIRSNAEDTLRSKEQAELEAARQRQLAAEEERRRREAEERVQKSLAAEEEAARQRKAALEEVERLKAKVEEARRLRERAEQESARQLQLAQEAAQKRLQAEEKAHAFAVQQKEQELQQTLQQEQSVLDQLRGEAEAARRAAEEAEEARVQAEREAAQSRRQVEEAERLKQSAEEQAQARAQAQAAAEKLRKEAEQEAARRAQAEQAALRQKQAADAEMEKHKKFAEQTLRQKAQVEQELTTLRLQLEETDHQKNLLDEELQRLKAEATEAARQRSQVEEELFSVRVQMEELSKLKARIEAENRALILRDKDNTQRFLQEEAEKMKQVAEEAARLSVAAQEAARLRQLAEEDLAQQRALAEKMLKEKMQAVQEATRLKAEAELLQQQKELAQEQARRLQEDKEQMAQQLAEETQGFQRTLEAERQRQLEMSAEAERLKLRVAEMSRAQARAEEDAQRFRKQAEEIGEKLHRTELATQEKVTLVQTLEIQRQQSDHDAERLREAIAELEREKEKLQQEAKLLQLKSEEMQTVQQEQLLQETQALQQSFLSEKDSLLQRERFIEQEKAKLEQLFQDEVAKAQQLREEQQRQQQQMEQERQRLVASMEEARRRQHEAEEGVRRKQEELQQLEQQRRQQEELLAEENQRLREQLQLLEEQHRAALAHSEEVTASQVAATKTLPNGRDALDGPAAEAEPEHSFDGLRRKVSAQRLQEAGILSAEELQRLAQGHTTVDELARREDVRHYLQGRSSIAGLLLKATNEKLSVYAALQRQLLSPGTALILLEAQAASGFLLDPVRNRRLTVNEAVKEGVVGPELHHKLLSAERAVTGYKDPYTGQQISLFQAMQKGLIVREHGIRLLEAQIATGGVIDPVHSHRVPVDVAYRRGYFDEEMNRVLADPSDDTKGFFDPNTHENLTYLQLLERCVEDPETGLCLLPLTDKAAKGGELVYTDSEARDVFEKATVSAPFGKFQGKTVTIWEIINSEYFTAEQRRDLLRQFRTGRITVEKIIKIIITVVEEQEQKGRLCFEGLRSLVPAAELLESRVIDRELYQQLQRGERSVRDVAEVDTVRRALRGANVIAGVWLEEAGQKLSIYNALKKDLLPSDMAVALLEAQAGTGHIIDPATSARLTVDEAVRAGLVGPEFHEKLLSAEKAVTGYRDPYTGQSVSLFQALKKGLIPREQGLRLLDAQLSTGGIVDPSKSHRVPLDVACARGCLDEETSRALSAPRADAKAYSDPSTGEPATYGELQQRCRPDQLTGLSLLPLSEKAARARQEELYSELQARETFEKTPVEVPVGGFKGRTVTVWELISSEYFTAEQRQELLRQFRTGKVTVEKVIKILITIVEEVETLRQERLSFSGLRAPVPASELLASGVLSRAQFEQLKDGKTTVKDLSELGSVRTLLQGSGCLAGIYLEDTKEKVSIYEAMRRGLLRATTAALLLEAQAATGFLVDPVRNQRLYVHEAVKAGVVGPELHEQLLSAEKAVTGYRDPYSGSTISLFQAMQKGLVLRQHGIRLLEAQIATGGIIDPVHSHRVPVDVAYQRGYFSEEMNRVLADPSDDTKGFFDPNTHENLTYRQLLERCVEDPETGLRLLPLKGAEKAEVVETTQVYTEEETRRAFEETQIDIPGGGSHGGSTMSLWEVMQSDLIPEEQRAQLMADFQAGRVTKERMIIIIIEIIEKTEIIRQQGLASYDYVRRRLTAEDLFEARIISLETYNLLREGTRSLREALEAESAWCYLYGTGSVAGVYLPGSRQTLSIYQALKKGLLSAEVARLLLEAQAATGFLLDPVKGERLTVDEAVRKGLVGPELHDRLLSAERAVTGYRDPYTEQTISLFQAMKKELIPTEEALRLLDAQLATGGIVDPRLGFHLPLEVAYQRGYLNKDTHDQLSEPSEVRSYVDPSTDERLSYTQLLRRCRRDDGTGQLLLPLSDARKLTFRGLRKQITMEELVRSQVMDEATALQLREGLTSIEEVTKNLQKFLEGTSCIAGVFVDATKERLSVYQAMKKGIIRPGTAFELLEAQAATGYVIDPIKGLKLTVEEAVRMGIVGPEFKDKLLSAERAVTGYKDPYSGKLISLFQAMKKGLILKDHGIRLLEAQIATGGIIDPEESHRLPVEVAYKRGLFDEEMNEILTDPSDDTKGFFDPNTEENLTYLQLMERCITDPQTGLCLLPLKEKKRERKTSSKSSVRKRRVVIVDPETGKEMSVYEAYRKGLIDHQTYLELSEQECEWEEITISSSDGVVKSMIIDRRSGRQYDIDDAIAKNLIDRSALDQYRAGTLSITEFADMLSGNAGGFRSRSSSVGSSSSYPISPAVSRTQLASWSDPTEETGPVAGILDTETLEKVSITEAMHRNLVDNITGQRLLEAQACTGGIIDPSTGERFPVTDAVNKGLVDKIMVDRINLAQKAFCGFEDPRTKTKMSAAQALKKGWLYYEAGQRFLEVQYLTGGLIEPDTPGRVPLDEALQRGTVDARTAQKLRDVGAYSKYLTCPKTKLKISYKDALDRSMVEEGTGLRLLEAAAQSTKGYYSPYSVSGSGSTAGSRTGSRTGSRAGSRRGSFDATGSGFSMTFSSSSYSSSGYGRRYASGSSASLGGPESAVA
UniProt Q13501, sequence (Q13501 whole entry): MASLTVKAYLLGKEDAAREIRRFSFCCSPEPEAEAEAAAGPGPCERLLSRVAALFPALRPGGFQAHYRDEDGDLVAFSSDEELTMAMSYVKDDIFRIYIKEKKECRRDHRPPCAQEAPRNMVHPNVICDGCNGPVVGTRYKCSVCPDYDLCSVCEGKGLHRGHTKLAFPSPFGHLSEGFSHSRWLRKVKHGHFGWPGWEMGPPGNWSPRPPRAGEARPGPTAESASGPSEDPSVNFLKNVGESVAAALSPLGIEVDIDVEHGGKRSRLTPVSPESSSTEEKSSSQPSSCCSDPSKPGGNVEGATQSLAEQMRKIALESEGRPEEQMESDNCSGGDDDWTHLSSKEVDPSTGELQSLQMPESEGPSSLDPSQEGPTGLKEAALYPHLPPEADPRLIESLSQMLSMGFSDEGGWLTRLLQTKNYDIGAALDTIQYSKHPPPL

Target	lysine labeling ratio R10:1
ULBP2 (lysine site: K116) (UniProt Q9BZM5)	5.14 (inactive)
DSG2 (lysine site: K251) (UniProt Q14126)	8.19 (inactive)
PTPRJ (lysine site: K876) (UniProt Q12913)	3.12 (inactive)
AHNAK (lysine site: K128) (UniProt Q09666)	1.37 (active)
FAM120A (lysine site: K673) (UniProt Q9NZB2)	1.15 (active)
SPTBN1 (lysine site: K1421) (UniProt Q01082)	3.37 (inactive)
ANXA2 (lysine site: K49) (UniProt P07355)	3.95 (inactive)
NOTCH1 (lysine site: K1607) (UniProt P46531)	6.4 (inactive)
KTN1 (lysine site: K1240) (UniProt Q86UP2)	5.6 (inactive)
MSN (lysine site: K79) (UniProt P26038)	2.55 (inactive)
LAMB1 (lysine site: K1757) (UniProt P07942)	5.94 (inactive)
UniProt Q8WXI7 (lysine site: K13384)	7.85 (inactive)
UniProt Q92729 (lysine site: K388)	3.11 (inactive)
UniProt Q15149 (lysine site: K2846)	3.06 (inactive)
SERPINC1 (lysine site: K260) (UniProt P01008)	5.6 (inactive)
RPL3 (lysine site: K272) (UniProt P39023)	2.04 (inactive)
HSPG2 (lysine site: K3155) (UniProt P98160)	1.37 (active)
EEF1G (lysine site: K243) (UniProt P26641)	1.4 (active)
UniProt P62280 (lysine site: K32)	4.32 (inactive)
TFRC (lysine site: K439) (UniProt P02786)	2.93 (inactive)

Target	lysine labeling ratio R10:1
TKT (lysine site: K283) (UniProt P29401)	7.35 (inactive)
FRAS1 (lysine site: K2523) (UniProt Q86XX4)	2.03 (inactive)
UniProt Q9NYQ6 (lysine site: K316)	3.81 (inactive)
APOB (lysine site: K1642) (UniProt P04114)	2.17 (inactive)
ALCAM (lysine site: K87) (UniProt Q13740)	1.41 (active)
SND1 (lysine site: K177) (UniProt Q7KZF4)	0.9 (active)
FAT4 (lysine site: K1675) (UniProt Q6V0I7)	1.93 (active)
ITGA1 (lysine site: K849) (UniProt P56199)	0.921 (active)
RPL35A (lysine site: K95) (UniProt P18077)	3.1 (inactive)
CD9 (lysine site: K135) (UniProt P21926)	3.43 (inactive)
UniProt Q15149 (lysine site: K2078)	2.58 (inactive)
PTBP1 (lysine site: K137) (UniProt P26599)	3.2 (inactive)
SHMT2 (lysine site: K181) (UniProt P34897)	1.17 (active)
LMAN1 (lysine site: K372) (UniProt P49257)	2.72 (inactive)
PDCD6IP (lysine site: K486) (UniProt Q8WUM4)	0.775 (active)
UniProt Q15149 (lysine site: K2903)	2.51 (inactive)
ITGA3 (lysine site: K161) (UniProt P26006)	5.16 (inactive)
HEG1 (lysine site: K1178) (UniProt Q9ULI3)	4.55 (inactive)
SQSTM1 (lysine site: K13) (UniProt Q13501)	7.96 (inactive)
LAMB1 (lysine site: K1368) (UniProt P07942)	1.59 (active)
